Laboratory results from PubChem BioAssay (EPA / NIEHS).
More than one record can exist for a structure, and the calls need not agree. Activity calls are given as the source filed them. The calls were made as follows: active = hit-call score of the fitted dose curve at least 0.9, where 1 is the maximum; inactive = score below 0.9.

test: ATG_TA_CIS: Attagene CIS-FACTORIAL HepG2 Assay for human TA Basal Promoter (AID 2282964); conditions: HepG2 Attagene CIS-factorial TA basal promoter reporter; actives raise or lower the signal
Procedure: ATG_CIS is a cell-based, multiplexed-readout assay that uses HepG2, a human liver cell line, with measurements taken at 24 hours after chemical dosing in a 24-well plate.ATG_TA_CIS is one of 52 assay component(s) measured or calculated from the ATG_CIS assay. It is designed to make measurements of mRNA induction, a form of inducible reporter, as detected with fluorescence intensity signals by Reverse transcription polymerase chain reaction (RT-PCR) and Capillary electrophoresis technology.Data from the assay component ATG_TA_CIS was analyzed into 1 assay endpoint. This assay endpoint, ATG_TA_CIS, was analyzed with bidirectional fitting relative to DMSO as the negative control and baseline of activity. Using a type of inducible reporter, measures of mRNA for gain or loss-of-signal activity can be used to understand the background control at the transcription factor-level as they relate to the gene . Furthermore, this assay endpoint can be referred to as a secondary readout, because this assay has produced multiple assay endpoints where this one serves a background control function. To generalize the intended target to other relatable targets, this assay endpoint is annotated to the background measurement intended target family, where the subfamily is internal marker.
Human liver HepG2 cells are transiently transfected with multiple reporter transcription units (MRTUs) in 6-well plates using FuGene 6 reagent (Roche; 3 ml FuGene/1 mg DNA). The MRTU constructs are regulated by a cis-regulating element (promoter). […] A major difference between the CIS and TRANS system is that in CIS activities of endogenous TFs are measured, whereas the TRANS assay evaluates changes in activities of exogenous, chimeric NR-Gal4 proteins. […] At the end of 24 hour incubation, total RNA was isolated using TriZol reagent (Invitrogen). The isolated RNA is then reverse-transcribed using oligo(dT) primer and Mo-MLV reverse transcriptase (Invitrogen) with DNAse I (Ambion) treatment for 30 min. The one-tenth of the produced cDNA was amplified by PCR using Taq DNA polymerase (Invitrogen) and two reporter sequence-specific primers. The PCR products were fluorescently labeled by primer extension with 6-arboxyfluorescein (6-FAM) 5'-labeled reporter sequence-specific primer (2 min at 95 C, 20 s at 68 C and 10 min at 72 C) and these products were digested with 5U of HpaI (New England Biolabs) for 2h at 37 C. The fragments were purified using Qiaquick PCR columns (Qiagen), analyzed on an ABI 3130xL genetic analyzer (Applied Biosystems) with peak positions identified by using a set of X-rhodamine (ROX)-labeled MapMarker1000 molecular weight standards (BioVentures). The raw capillary electrophoresis data was processed using Attagraph software (Attagene).

Compound | outcome | AC50
CCCCCCC(C)OC(=O)CCCCC(=O)OC(C)CCCCCC (stereo not given) | inactive | –
N=C(N)C(F)(F)C(F)(F)C(F)(F)C(F)(F)C(F)(F)C(F)(F)C(F)(F)F | inactive | –
Cc1ccc(S(=O)(=O)NCl)cc1 | inactive | –
O=C(Cl)C(F)(F)C(F)(F)C(F)(F)C(F)(F)C(F)(F)C(F)(F)C(F)(F)C(F)(F)F | inactive | –
CS(C)(=O)=O | inactive | –
C=CC(F)(F)C(F)(F)C(F)(F)C(F)(F)C(F)(F)C(F)(F)C(F)(F)C(F)(F)C=C | inactive | –
COC(OC(C)=O)c1ccccc1 (stereo not given) | inactive | –
CC(C)c1ccccc1N | inactive | –
C1COCCN1 | inactive | –
O[Si](c1ccccc1)(c1ccccc1)c1ccccc1 | inactive | –
CCCCC(CC)COP(=O)(O)OCC(CC)CCCC (stereo not given) | inactive | –
FC(F)(F)C(F)(F)C(F)(F)C(F)(F)C(F)(F)C(F)(F)CC1CO1 (stereo not given) | inactive | –
CC(Cc1ccc(O)c(O)c1)C(C)Cc1ccc(O)c(O)c1 (stereo not given) | – | 18.4 µM (active)
Nc1ccc(Oc2cccc(Oc3ccc(N)cc3)c2)cc1 | – | 26.8 µM (active)
OC[C@@H](O)[C@@H](O)[C@H](O)[C@@H](O)CO | inactive | –
Cc1ccc(S(=O)(=O)OCC(F)(F)C(F)(F)C(F)(F)C(F)(F)C(F)(F)C(F)F)cc1 | inactive | –
O=C(O)C=C(C(F)(F)F)C(F)(F)F | inactive | –
OCCCC(F)(F)C(F)(F)C(F)(F)C(F)(F)C(F)(F)C(F)(F)C(F)(F)F | inactive | –
CC(C)(C)C(=O)CC(=O)C(F)(F)C(F)(F)C(F)(F)F | inactive | –

Compound | outcome | AC50
CCCCCCCOC(=O)c1ccccc1C(=O)OCCCCCCC | inactive | –
O=C(O)C(F)(OC(F)(F)C(F)(OC(F)(F)C(F)(OC(F)(F)C(F)(F)C(F)(F)F)C(F)(F)F)C(F)(F)F)C(F)(F)F (stereo not given) | inactive | –
C=C(C)C(=O)OCC(F)(F)C(F)(F)C(F)(F)F | inactive | –
C=CC/C=C/C/C=C/C/C=C/C | inactive | –
c1ccc(-c2ccccc2-c2ccccc2)cc1 | inactive | –
C=C(C)C(=O)OCCC(F)(F)C(F)(F)C(F)(F)C(F)(F)C(F)(C(F)(F)F)C(F)(F)F | inactive | –
CC(C)=CCCC(C)CCOC(=O)C(C)C (stereo not given) | inactive | –
O=S(=O)(O)C(F)(F)C(F)(F)C(F)(F)C(F)(F)C(F)(F)C(F)(F)C(F)(F)F | inactive | 159 µM (active)
FC(F)(F)C(F)(F)C(F)(F)C(F)(F)C(F)(F)C(F)(F)C(F)(F)C(F)(F)CCS | inactive | –
COC(=O)CCC(F)(F)C(F)(F)C(F)(F)C(F)(F)F | inactive | –
O=C(O)C(F)(F)C(F)(F)C(F)(F)C(F)(F)C(F)(F)C(F)(F)C(F)(F)C(F)(F)Cl | inactive | 50 µM (active)
CCCCCCCCCCCCCCCC[N+](C)(C)Cc1ccccc1 | inactive | –
C=CC(F)(F)C(F)(F)C(F)(F)C(F)(F)C(F)(F)C(F)(F)C(F)(F)C(F)(F)F | inactive | –
Nc1ccc([N+](=O)[O-])cc1O | inactive | –
O=C(O)C(F)(F)C(F)(F)C(F)(F)C(F)(F)C(F)(F)C(F)(F)C(F)(F)C(F)(F)C(F)(F)C(F)(F)C(F)(F)C(F)(F)C(F)(F)F | inactive | –
COC(=O)C1CCC(C(=O)OC)CC1 (stereo not given) | inactive | –
FC(F)(F)C(F)(F)C(F)(F)C(F)(F)C(F)(F)C(F)(F)C(F)(F)I | inactive | –
O=C(CC(=O)C(F)(F)C(F)(F)F)C(F)(F)F | inactive | –
O=C(O)C(F)(OC(F)(F)C(F)(OC(F)(F)C(F)(F)C(F)(F)F)C(F)(F)F)C(F)(F)F (stereo not given) | inactive | –
